Experimental data published in PubChem BioAssay (NCATS).
Results filed as inconclusive are left out. Where a call stands in place of a potency, no number is given. The source made the active and inactive calls. Calls come from the whole dose curve; as a rule, active = well fitted cell-killing curve with a large enough effect; inconclusive = small, poorly fitted or top-dose-only effect; inactive = flat fitted curve, though single readings scatter.

Test: qHTS of pediatric cancer cell lines to identify multiple opportunities for drug repurposing: Primary screen for TC32 cells (AID 1347089); note: nearly all actives have a fitted effect of over 60% in size
Settings: TC32 Ewing sarcoma viability, CellTiter-Glo luminescence, 48 h; series mostly up to 45.8 µM
In short: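 Luminescent ATP read-out (CellTiter-Glo) of metabolically active TC32 cells after 48 h exposure. Concentration-response curves came from 11-point (MIPE, 0.78 nM–46 µM) or 8-point (NPC, 0.59 nM–46 µM) primary titrations; follow-up used 11 points.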
Potency is the fitted concentration of half-maximal effect.

Structure (SMILES)	Potency
Cc1ncc([N+](=O)[O-])n1C	inactive
OC1(c2ccc(Cl)cc2)CCNCC1	inactive
O=C(COCCOCCOCC(=O)Nc1c(I)cc(I)c(C(=O)O)c1I)Nc1c(I)cc(I)c(C(=O)O)c1I	inactive
CC1CCCCN1CCCOC(=O)c1ccc(OC2CCCCC2)cc1 (stereo not drawn)	inactive
CC[C@@]1(O)C(=O)OCc2c1cc1n(c2=O)Cc2c-1nc1ccccc1c2/C=N/OC(C)(C)C	29.7 nM (active)
CC[N+]1(CC)CCC(=C(c2ccccc2)c2ccccc2)C1C (stereo not drawn)	inactive
NS(=O)(=O)c1cc(C(=O)NN2C[C@H]3[C@H]4CCC(C4)[C@H]3C2)ccc1Cl	inactive
Cc1ccc(CCn2c3c(c4cc(Cl)ccc42)CN(C)CC3)cn1	inactive
O=C1OC2(c3ccccc31)c1cc(I)c(O)c(I)c1Oc1c2cc(I)c(O)c1I	inactive
Nc1nnnn1-c1ccccc1	inactive
C/C(=C1\CCOC(=O)S1)N(C=O)Cc1cnc(C)nc1N	inactive
COc1cc(C(=O)OC(COCCC(C)C)CN2CCOCC2)cc(OC)c1OC (stereo not drawn)	inactive
Cc1oc(=O)oc1COC(=O)[C@@H]1N2C(=O)[C@@H](NC(=O)[C@H](N)c3ccccc3)[C@H]2SC1(C)C	inactive
O=C(O)Cn1cnnn1	inactive
O=C(O)C1CCC1	inactive
O=C(O)c1ccc(OCCN2CCCCC2)cc1	inactive
CC(C)CCCC(C)NCCC(C)C (stereo not drawn)	inactive
CC(=O)OCC[N+](C)(C)C	inactive
Nc1ccc2c(c1)CN1C(=O)c3ccccc3C1=N2	inactive
O=C1Cc2cc(Cl)ccc2N1	inactive
CCCCCCCCCCCCCCCCCCN(C)C	inactive
CCCCOC(=O)CCCCCCCCC(=O)OCCCC	inactive
O=C(O)C(=O)Nc1cccc(-c2nn[nH]n2)c1	inactive
CN1[C@@H]2CC[C@H]1CC(NC(=O)n1c(=O)[nH]c3ccccc31)C2 (stereo partly drawn)	inactive
O=C(OCCN1CCOCC1)c1cccnc1Nc1cccc(C(F)(F)F)c1	inactive
C/C(=N\O)[C@@H](C)NCC(C)(C)CN[C@H](C)/C(C)=N/O	inactive
O=C1CCCc2c(O)cccc21	inactive
Cc1nc(N)nc(N)c1-c1ccc(Cl)c(Cl)c1	470 nM (active)
NC(=O)NS(=O)(=O)c1ccc(Cl)cc1	inactive
CCC1=C[C@@H]2CN(C1)Cc1c([nH]c3ccccc13)[C@@](C(=O)OC)(c1cc3c(cc1OC)N(C)[C@H]1[C@@](O)(C(=O)OC)[C@H](OC(C)=O)[C@]4(CC)C=CCN5CC[C@]31[C@@H]54)C2	26.4 nM (active)

Test: qHTS of pediatric cancer cell lines to identify multiple opportunities for drug repurposing: Primary screen for DAOY cells (AID 1347090); note: nearly all actives have a fitted effect of over 55% in size
Settings: DAOY medulloblastoma viability, CellTiter-Glo luminescence, 48 h; series mostly up to 46 µM
In short: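 Cell viability, CellTiter-Glo luminescence; 500-1,000 cells/well, 8- or 11-point titration, 48 h compound exposure at 37 degrees C, 5% CO2. Controls: DMSO neutral, bortezomib 2.3 µM final as positive.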

Structure (SMILES)	Potency
Cc1ncc([N+](=O)[O-])n1C	inactive
OC1(c2ccc(Cl)cc2)CCNCC1	inactive
Nc1nc(=O)n([C@@H]2O[C@H](CO)[C@@H](O)[C@@H]2F)cc1I	inactive
CCCCCCCCCCCCCC[N+](C)(C)C	10600 nM (active)
O=C(COCCOCCOCC(=O)Nc1c(I)cc(I)c(C(=O)O)c1I)Nc1c(I)cc(I)c(C(=O)O)c1I	inactive
CC1CCCCN1CCCOC(=O)c1ccc(OC2CCCCC2)cc1 (stereo not drawn)	inactive
CC[C@@]1(O)C(=O)OCc2c1cc1n(c2=O)Cc2c-1nc1ccccc1c2/C=N/OC(C)(C)C	106 nM (active)
CC[N+]1(CC)CCC(=C(c2ccccc2)c2ccccc2)C1C (stereo not drawn)	inactive
NS(=O)(=O)c1cc(C(=O)NN2C[C@H]3[C@H]4CCC(C4)[C@H]3C2)ccc1Cl	inactive
Cc1ccc(CCn2c3c(c4cc(Cl)ccc42)CN(C)CC3)cn1	inactive
O=C1OC2(c3ccccc31)c1cc(I)c(O)c(I)c1Oc1c2cc(I)c(O)c1I	inactive
Nc1nnnn1-c1ccccc1	inactive
CCCCCCCCCCCCCCCC[n+]1ccccc1	16800 nM (active)
C/C(=C1\CCOC(=O)S1)N(C=O)Cc1cnc(C)nc1N	inactive
COc1cc(C(=O)OC(COCCC(C)C)CN2CCOCC2)cc(OC)c1OC (stereo not drawn)	inactive
Cc1oc(=O)oc1COC(=O)[C@@H]1N2C(=O)[C@@H](NC(=O)[C@H](N)c3ccccc3)[C@H]2SC1(C)C	inactive
O=C(O)Cn1cnnn1	inactive

Structure (SMILES)	Potency
O=C(O)C1CCC1	inactive
O=C(O)c1ccc(OCCN2CCCCC2)cc1	inactive
CC(C)CCCC(C)NCCC(C)C (stereo not drawn)	inactive
CC(=O)OCC[N+](C)(C)C	inactive
O=C1Cc2cc(Cl)ccc2N1	inactive
CCCCCCCCCCCCCCCCCCN(C)C	inactive
CCCCOC(=O)CCCCCCCCC(=O)OCCCC	inactive
O=C(O)C(=O)Nc1cccc(-c2nn[nH]n2)c1	inactive
CN1[C@@H]2CC[C@H]1CC(NC(=O)n1c(=O)[nH]c3ccccc31)C2 (stereo partly drawn)	inactive
O=C(OCCN1CCOCC1)c1cccnc1Nc1cccc(C(F)(F)F)c1	inactive
C/C(=N\O)[C@@H](C)NCC(C)(C)CN[C@H](C)/C(C)=N/O	inactive
O=C1CCCc2c(O)cccc21	inactive
Cc1nc(N)nc(N)c1-c1ccc(Cl)c(Cl)c1	841 nM (active)
NC(=O)NS(=O)(=O)c1ccc(Cl)cc1	inactive
CCC1=C[C@@H]2CN(C1)Cc1c([nH]c3ccccc13)[C@@](C(=O)OC)(c1cc3c(cc1OC)N(C)[C@H]1[C@@](O)(C(=O)OC)[C@H](OC(C)=O)[C@]4(CC)C=CCN5CC[C@]31[C@@H]54)C2	53.1 nM (active)
CCCC(=O)O[C@]1(C(=O)CC)CC[C@H]2[C@@H]3CCC4=CC(=O)CC[C@]4(C)[C@H]3[C@@H](O)C[C@@]21C	inactive
